The values that follow come from the supplement of paper PMC6555819.

Common to all, as to assay: PBM binding z-score (relative to random genomic background probes); higher = stronger binding; sequences stand for … in GC…GCGATTGACAGCGTAGAATGAAGG
Test [1] deals with RARb homodimer (NR concentration 270 nM). In short, it runs like this: (§1)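 Each nuclear receptor dimer, without ligand, was incubated for 1 h on custom Agilent 4×180K protein-binding microarrays. Binding was detected with antibodies against each partner (one per run), and scanned fluorescence was regression-normalized. The binding z-scores are referenced to random human genomic background probes.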

For test [2], the system named is RARg:RXRa (NR concentration 270 nM, RXRa partner concentration 90 nM). Put shortly: as §1
Test [3] deals with RARg homodimer (NR concentration 270 nM). In short, it runs like this: as §1
Test [4] has as its system RXRa DBDmut IVT, anti-RXR (DBD mutation: RXRa K156A/R161A, NR concentration 90 nM). Put shortly: as §1
Test [5] has as its system RXRa homodimer (NR concentration 180 nM). Put shortly: as §1
The test system of test [6] is THRa:RXRa (NR concentration 90 nM, RXRa partner concentration 90 nM). In short, it runs like this: as §1
Test [7] concerns THRa homodimer (NR concentration 90 nM). In short, it runs like this:
as §1

Test [8] deals with VDR:RXRa (NR concentration 270 nM, RXRa partner concentration 90 nM). In short, it runs like this:
as §1

For test [9], the system named is VDR homodimer (NR concentration 270 nM). In short, it runs like this: as §1

Turning to ATCTCTAGGTAAGACTCCGTTCAGTGAAGAACGC, the PBM binding z-score in test [1] was 0.62; in test [2], 0.111; in test [3], 0.108; in test [4] it was 0.35; in [5], -0.00325; in test [6] it was 0.381. Further, the PBM binding z-score in test [7] was found to be 0.809; in [8], 0.0228; in [9], 0.435.
Take TAGCCAAGGTCATGGGCCAGTATACCACGCGAAC: the PBM binding z-score in [1] stood at 4.04; in test [2] it was 6.18; in [3], 6.1; in [4], 1.93; in test [5] it was 6.11; in test [6], 3.89. Besides, the PBM binding z-score is 2.68 in test [7], 4.51 in test [8] and 2.65 in [9].
Turning to CCTACAGGGCCACGAAAGGTCATTGATTCAGTGA, the PBM binding z-score stood at 5.01 in [1]; 5.13 in test [2]; 5.03 in [3]; 0.833 in test [4]; 5.27 in test [5]; 4.25 in test [6]. Besides, the PBM binding z-score in [7] stood at 0.829; in test [8], 4.61; in [9] it was 2.2.
With ATCTCTAGGTAAAGATAGTTCTGTGAATGCAAAT, the PBM binding z-score in [1] was -0.0245; in test [2], 0.131; in test [3], 0.453; in [4] it was 0.28; in [5], 0.154; in test [6], 0.478. Besides, the PBM binding z-score in [7] is 0.132; in test [8] it was 0.285; in test [9], 0.175.
For TAGCCTTGGTCATGGGCCAGTATACCACGCGAAC, the PBM binding z-score in test [1] was 0.441; in [2] it was 0.368; in [3], 0.681; in test [4], -1.32; in test [5], 0.297; in test [6], -0.147. The PBM binding z-score in test [7] is -0.424; in [8] it was -0.347; in test [9], -0.715.
In the case of GCGACTGGGGCATCAGCAGGTTACCATTACTTAA, the PBM binding z-score was 1.18 in test [1]; 0.735 in test [2]; 0.488 in [3]; 0.25 in test [4]; 0.246 in [5]; 0.833 in [6]. In addition, the PBM binding z-score in test [7] is 0.247; in [8], -0.244; in [9], -0.0861.
Consider TCTCGGAGGACACGAAGGACAGAGCTTTCCAGAG, for which the PBM binding z-score was 0.867 in test [1]; 0.776 in [2]; 1.75 in test [3]; 0.518 in [4]; 0.243 in test [5]; 1.48 in [6]. For the same sequence, the PBM binding z-score in test [7] was 0.544; in test [8], -0.0596; in test [9], 0.139.
For the sequence CGTCAAAGTTCAATGTAACGTAACAGAAAGCAGC, the PBM binding z-score in [1] is 3.56; in [2], 4.82; in test [3], 5.45; in [4], 4.69; in [5] it was 3.78; in test [6], 1.64. The PBM binding z-score in test [7] was -0.0537; in test [8], 3.74; in test [9], 3.96.
On to ATCGAAAGGTCGAACGTGAGTATACCCACCCGAA, for which the PBM binding z-score in test [1] worked out at 2.3; in test [2], 3.98; in test [3] it was 3.79; in test [4], 1.83; in test [5], 4.08; in test [6], 1.89. Moreover, the PBM binding z-score in test [7] was -0.12; in test [8], 2.88; in test [9], 0.989.
Turning to TGAATGAGGTTATAAGATCAGGGATCGTTGCAAA, the PBM binding z-score in [1] was -0.0683; in test [2], 1.33; in test [3], 0.782; in test [4], 0.362; in [5], 2.09; in test [6] it was 1.68. Moreover, the PBM binding z-score in [7] was found to be 0.0696; in test [8], 0.956; in test [9], 0.406.
Take AGAATGAGGTTACCAAACATCAGGGAAACGCTTG: the PBM binding z-score was found to be 0.501 in test [1]; 1.92 in test [2]; 1.75 in test [3]; 1.15 in [4]; 2.56 in test [5]; 2.59 in test [6]. Besides, the figures for the PBM binding z-score in test [7], in test [8] and in test [9] were 0.726, 1.04 and 0.159, respectively.
As for TCGACTAGGTTACCAATGGGGCATTCAGCTTTCT, the PBM binding z-score in [1] was 1.02; in test [2] it was 1.16; in [3] it was 0.432; in [4] it was 1.07; in [5], 0.661; in test [6], 0.557. Further, the PBM binding z-score was 0.42 in [7], 0.439 in [8] and -0.0453 in test [9].
AGAACGAGGGCACGCTGAGTTGGTAGCAGAGTAG: the PBM binding z-score in test [1] worked out at 1.01; in test [2], 1.69; in [3], 2.37; in test [4], 1.55; in [5], 1.19; in test [6], 1.56. In addition, the PBM binding z-score in test [7] was -0.105; in test [8], 1.34; in test [9], 0.953.
For the sequence AGAATGAGGTTATACGTAGATCAGGGGAGAAAGT, the PBM binding z-score in [1] was 0.956; in [2], 1.78; in test [3] it was 1.26; in test [4] it was 2.05; in test [5] it was 2.14; in [6] it was 2.25. Also, the PBM binding z-score turned out to be 0.738 in [7], 1.42 in [8] and 1.45 in test [9].
Consider CAGCGTAGGTCAGGGCCAGTATAGGAGGAACGTT, for which the PBM binding z-score in test [1] is 2.49; in test [2], 3.4; in test [3], 4.22; in test [4], -0.29; in test [5], 2.04; in [6], 1.24. Further, the results for the PBM binding z-score in [7], in [8] and in [9] were -0.0112, 0.388 and -0.494, respectively.
TCCAGTAGGTTAGGGGCATTCAGAATGGCGTCGA: the PBM binding z-score in test [1] worked out at 0.983; in test [2], 0.561; in [3], 0.313; in test [4], 1.16; in test [5], 1.06; in test [6], 0.915. The values for the PBM binding z-score in test [7], in test [8] and in test [9] were 0.179, 0.702 and 0.877, respectively.
